Laboratory results: the supplement of paper PMC10498489
The whole screen tested about 2,300 compounds, of which about 330 (14%) showed activity.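 Rule for the calls: active = median modified Z-score above 1.96; inactive = 1.96 or below.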 A selection follows.

Tested on: HepG2 Srxn1-GFP reporter cells (+30 nM CDDO-Me)
Assay: Srxn1-GFP intensity median modified Z-score relative to plate median; higher = stronger NRF2 / oxidative stress reporter activation, active = hit call of the paper
Details: 10 µM; exposure time: 24h
How it was run: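 In 96-well plates holding 20,000 HepG2 Srxn1-GFP BAC reporter cells per well, compound at 10 μM and an NRF2 activator at 30 nM were added together for 24 h, with DMSO at ≤0.1%, across three replicate plates. After fixation in formaldehyde and Hoechst staining, confocal images were analysed cell by cell for cytoplasmic GFP, and images containing under 100 cells were excluded. Values are replicate medians of the per-plate modified Z-score of GFP intensity, scaled by 1.4826 × median absolute deviation.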

How did the “Srxn1-GFP intensity median modified Z-score” value turn out when `COC(=O)c1c(C)cc(OC(=O)c2c(C)cc(O)c(C=O)c2O)c(C)c1O` [euspeclibcmpd1556] was run?
Its value is 12.5 (active).

For `CON=C1CN(c2nc3c(cc2F)c(=O)c(C(=O)O)cn3C2CC2)CC1CN` (stereo not drawn) [euspeclibcmpd871], which “Srxn1-GFP intensity median modified Z-score” value is on record?
Its value is -0.00523 (inactive).

How did the “Srxn1-GFP intensity median modified Z-score” value turn out when `CC(=O)O[C@]1(C(C)=O)CCC2C3CC(C)=C4CC(=O)CC[C@]4(C)C3CC[C@@]21C` (stereo partly drawn) [euspeclibcmpd178] was run?
The value was -0.198 (inactive).

Which “Srxn1-GFP intensity median modified Z-score” value does the source give for `COC1=CC(=O)C(=O)C=C1C=CCc1ccccc1` [euspeclibcmpd1419] here?
The value was 9.05 (active).

How did the “Srxn1-GFP intensity median modified Z-score” value turn out when `CC(O)=NO` [euspeclibcmpd970] was run?
Its value is -0.0555 (inactive).

For `CC(C)c1ccc2c(c1)CCC1C(C)(C(N)=O)CCCC21C` (stereo not drawn) [euspeclibcmpd1367], which “Srxn1-GFP intensity median modified Z-score” value is on record?
Its value is 15.1 (active).

For `CC1CC(=O)NN=C1c1ccc(NN=C(C#N)C#N)cc1` (stereo not drawn) [euspeclibcmpd481], which “Srxn1-GFP intensity median modified Z-score” value is on record?
The value was 0.356 (inactive).

For `CC1(C)CC[C@]2(C)CC[C@]3(C)C(=CCC4[C@@]5(C)CC[C@H](O)C(C)(C)C5CC[C@]43C)C2C1` (stereo partly drawn) [euspeclibcmpd1345], which “Srxn1-GFP intensity median modified Z-score” value is on record?
The value was 1.93 (inactive).

For `COc1ccc(=NS(=O)(=O)c2ccc(N)cc2)[nH]n1` [euspeclibcmpd409], which “Srxn1-GFP intensity median modified Z-score” value is on record?
Its value is -0.327 (inactive).

`C=C1c2c(Cl)ccc(O)c2C(=O)C2C(=O)[C@]3(O)C(=O)C(C(N)=O)C(=O)C(N(C)C)[C@@H]3[C@@H](O)[C@H]12` (stereo partly drawn) [euspeclibcmpd381] was tested. Which “Srxn1-GFP intensity median modified Z-score” value did it give?
Its value is 0.0643 (inactive).

`O=c1ccc2ccccc2o1` [euspeclibcmpd1076] was tested. Which “Srxn1-GFP intensity median modified Z-score” value did it give?
The value was -0.351 (inactive).

How did the “Srxn1-GFP intensity median modified Z-score” value turn out when `COc1cc(O)c2c(c1)C(=O)c1cc(C)cc(O)c1C2=O` [euspeclibcmpd1472] was run?
Its value is 0.0189 (inactive).

Which “Srxn1-GFP intensity median modified Z-score” value does the source give for `CC(C)=CCC/C(C)=C/CC/C(C)=C/CO` [euspeclibcmpd2192] here?
The value was 1.35 (inactive).

For `CN(C)c1ccc(O)c2c1C[C@H]1C[C@H]3C(N(C)C)C(=O)C(C(N)=O)C(=O)[C@@]3(O)C(=O)C1C2=O` (stereo partly drawn) [euspeclibcmpd201], which “Srxn1-GFP intensity median modified Z-score” value is on record?
Its value is -0.262 (inactive).

How did the “Srxn1-GFP intensity median modified Z-score” value turn out when `COc1cc([C@@H]2c3cc4c(cc3C(OC3O[C@@H]5COC(C)O[C@H]5[C@H](O)[C@H]3O)C3COC(=O)C32)OCO4)cc(OC)c1O` (stereo partly drawn) [euspeclibcmpd356] was run?
Its value is 2.43 (active).

Which “Srxn1-GFP intensity median modified Z-score” value does the source give for `O=C(O)c1ccc[nH]c1=Nc1cccc(C(F)(F)F)c1` [euspeclibcmpd1074] here?
The value was -0.299 (inactive).

For `C=CCCCCCCCCC(=O)O` [euspeclibcmpd2049], which “Srxn1-GFP intensity median modified Z-score” value is on record?
The value was 0.331 (inactive).

How did the “Srxn1-GFP intensity median modified Z-score” value turn out when `CC=C(C1=CC(=O)C=CC1=O)c1ccccc1` [euspeclibcmpd1643] was run?
Its value is 1.51 (inactive).

How did the “Srxn1-GFP intensity median modified Z-score” value turn out when `COc1ccc(-c2coc3cc(O)ccc3c2=O)c(O)c1O` [euspeclibcmpd1422] was run?
Its value is -0.526 (inactive).

With `Nc1c(Br)cc(Br)cc1CNC1CCC(O)CC1` (stereo not drawn) [euspeclibcmpd1118] as the molecule, how does the “Srxn1-GFP intensity median modified Z-score” value read?
The value was -0.575 (inactive).

Which “Srxn1-GFP intensity median modified Z-score” value does the source give for `NC1(C(=O)O)CCCC1` [euspeclibcmpd1759] here?
Its value is -0.415 (inactive).

How did the “Srxn1-GFP intensity median modified Z-score” value turn out when `CCN(CC)CCNc1ccc(CO)c2sc3ccccc3c(=O)c12` [euspeclibcmpd550] was run?
Its value is 13.8 (active).

For `O=C(O)/C=C/C=C/c1ccc2c(c1)OCO2` [euspeclibcmpd1736], which “Srxn1-GFP intensity median modified Z-score” value is on record?
The value was -0.462 (inactive).
